The text below walks through data of PubChem BioAssay.

Records with an inconclusive call do not appear. The source made the active and inactive calls.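 Rule for the calls, unless noted: active = binding below the plate cutoff, the plate median minus 3 SD, with a reading above zero; inconclusive = below the plate cutoff but reading exactly zero; inactive = the rest.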

Experiment [1] is described as follows: yeast TOR pathway RPL19A-GFP modulators, primary screen, cell-based, S. cerevisiae, multiplex flow cytometry (AID 1862; in the data active = percent of DMSO control GFP below about 86%;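 note: lower values mimic rapamycin by blocking the RPL19A rise seen in DMSO cells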). The conditions noted are these: S. cerevisiae RPL19A-GFP strain, flow cytometry fluorescence, 3 h; at 10 µM; stronger effect = lower value.
Experiment [2] is described as follows: modulators of MEP2-GFP levels in yeast, primary screen, S. cerevisiae, multiplex flow cytometry (AID 1867;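 active = GFP response, as percent of the DMSO control, above the screen-wide mean plus 3 SD, about 139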;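 note: median GFP channel fluorescence of barcode-gated MEP2-GFP cells measured by flow cytometry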). Conditions: S. cerevisiae MEP2-GFP strain, 3 h, at 10 µM, stronger effect = higher value, 100% means same as DMSO wells.
The nature of experiment [3]: modulators of CIT2-GFP expression in yeast, primary screen, S. cerevisiae, GFP fusion, multiplex flow cytometry (AID 1870;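 active = percent response above a set limit, the screen-wide mean plus 3 SD, cut at about 130% in these data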;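 note: barcoded CIT2-GFP strain pooled with four other GFP strains with rapamycin as positive control; median GFP fluorescence per well over plate mean of DMSO wells so 100% = DMSO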). Conditions: 3 h, at 10 µM, stronger effect = higher value.
The nature of experiment [4]: modulators of LAP4-GFP expression in yeast, primary screen, S. cerevisiae, multiplex flow cytometry (AID 1873;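 active = GFP signal, as percent of the solvent control, above the screen mean plus 3 SD, about 149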). Conditions: 3 h, at 10 µM, stronger effect = higher value.
Experiment [5] in a line: modulators of AGP1-GFP expression in yeast TOR pathway, primary screen, cell-based, multiplex flow cytometry, S. cerevisiae (AID 1887;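 active = GFP signal above the screen-wide mean plus 3 SD, that is over about 124.5% of the solvent control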;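 note: AGP1-GFP fusion strain of S. cerevisiae within a five-strain barcoded multiplex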). The conditions noted are these: 3 h, at 10 µM, stronger effect = higher value.
Experiment [6] is described as follows: inhibitors of CD8+ T cell-vesicle binding, pilot screen, LFA-1/ICAM-1 modulator project, MLPCN validation set, flow cytometry (AID 2523;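 active = response below a set limit, under 55% cells CD8-positive and vesicle-bound, and CD8 cells' 90th-percentile brightness under 279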;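 for vesicle binding response: mean PE anti-B7-1 fluorescence of CD8+ cells relative to row control; 100% = QL9-loaded vesicles with DMSO vehicle in the same plate row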). Conditions: 2C mouse CD8+ T cells, at 7 µM, stronger effect = lower value; double positive events: measured here: CD8+/vesicle+ event percentage.
Experiment [7] deals with Integrin beta-1 (Homo sapiens) + Integrin alpha-4 (Homo sapiens) (UniProt P13612+P05556). Briefly: inhibition of HUTS-21 binding to VLA-4, pilot screen, VLA-4 allosteric modulator project, U937 cells, HUTS-21 mAb, flow cytometry, validation set (AID 2674;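 active = inhibition above 50%, about 3 SD of the validation set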;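 note: antibody binding induced by the VLA-4 ligand LDV present at three times its Kd; 0% = LDV ligand with antibody and no compound and 100% = antibody without LDV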). Conditions: HUTS-21 LIBS mAb binding, at 6.7 µM, stronger effect = higher value, binding induced by LDV ligand.
The nature of experiment [8]: superoxide lowering in aged yeast cells, pilot screen, validation compound set (AID 2706;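 active = superoxide response below 65% of plate, a cut near 3 SD across the whole screen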;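 note: yeast exposed to compound for one week at 30 degrees C before staining; 100% = mean of all compound wells on the same plate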). Conditions: S. cerevisiae aging, superoxide DHE fluorescence; at 10 µM; stronger effect = lower value.
Experiment [9] concerns the target Beta-adrenergic receptor kinase 1 (Homo sapiens) (UniProt P25098). In words: GRK2 binders displacing RNA aptamer, biochemical, validation, human GRK2, bead flow cytometry (AID 488806;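 active = aptamer binding inhibition above 30%, about 3 SD of noise from non-fluorescent compounds; inactive = inhibition at or below 30%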). The conditions noted are these: bead-bound GRK2, FAM-aptamer displacement, at 10 µM, stronger effect = higher value.
Experiment [10] addresses Beta-2 adrenergic receptor (Homo sapiens) (UniProt P07550). In words: beta2AR agonists driving receptor internalization, pilot screen, cell-based, FAP fluorogen, flow cytometry, validation set (AID 504459;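 active = percent response above 42, roughly 3 SD of non-fluorescent test compounds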;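 note: agonist-driven loss of surface beta2AR via internalization measured by FAP dye flow cytometry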). The conditions noted are these: Am2.2-beta2AR cells, FAP surface receptor flow cytometry; at 10 µM; stronger effect = higher value.
For experiment [11], the target named is AP-2 complex subunit beta (Homo sapiens) (UniProt P63010). Briefly: inhibitors of arrestin peptide binding to AP2, pilot screen, biochemical, validation set, GST-AP2 beads, flow cytometry (AID 504541;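 active = inhibition above 54%, about 3 SD of non-fluorescent compounds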;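 note: AP2 carries R879A mutation and is captured from E. coli lysate; bead-bound FITC arrestin peptide fluorescence measuring arrestin peptide binding to AP2; 0% = DMSO wells and 100% = excess unlabeled arrestin peptide control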). The conditions noted are these: FITC arrestin peptide, at 10 µM, stronger effect = higher value, AP2 beta2 appendage fragment, R879A mutant.
The nature of experiment [12]: yeast V-ATPase proton transport modulators, S. cerevisiae, pHLuorin, HTS validation (AID 504600; in the data active = response above about 15%;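 note: plate controls were DMSO for no effect and reference compound for full effect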). The conditions noted are these: S. cerevisiae pHLuorin cytosolic pH, at 10 µM, stronger effect = higher value.
Experiment [13] relates to anti-desmoglein-3 scFv antibody binding to human DSG3. Briefly: inhibitors of anti-DSG3 scFv binding to DSG3, pilot screen, biochemical, validation compound set, bead-based, flow cytometry (AID 588368).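 Note: signal is the median channel fluorescence of bead-bound GFP antibody.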 The conditions noted are these: Protein G beads, DSG3-Fc, scFv-GFP binding, at 10 µM, stronger effect = lower value.
The nature of experiment [14]: inhibitors of fungal efflux pumps CDR1, CDR2, MDR1, pilot screen, validation compound set, multiplex, phenotypic (AID 588506;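 active = efflux inhibition above 0.42, the validation set average plus 4 SD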;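 note: Nile Red retained in cells so higher fluorescence means more efflux inhibition; 0 = negative control wells and 1 = enniatin B 25 µM full block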). The conditions noted are these: S. cerevisiae pump-expressing triplex, Nile Red efflux flow cytometry; at 10 µM; stronger effect = higher value; the pumps come from Candida albicans.
Experiment [15] addresses ATP-binding cassette sub-family B member 6 (Homo sapiens) (UniProt Q9NP58). In words: ABCB6 transporter inhibitors, pilot screen, K562-ABCB6 cells, flow cytometry, validation set (AID 588550;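 active = inhibition above the screen-wide mean plus 3 SD, about 51%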;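 note: 0% = DMSO wells and 100% = benzethonium chloride 70 µM positive control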). The conditions noted are these: K562-ABCB6 porphyrin accumulation, 1 h, at 10 µM, stronger effect = higher value.
The nature of experiment [16]: promoters of myeloid differentiation in arrested cells, primary screen, cell-based, GFP/MAC1 double positive, flow cytometry, validation set (AID 588685;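 active = differentiation response of at least 50%, scaled between solvent and reference control, from cells with both markers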;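 note: compound exposure lasts four days before antibody staining and flow analysis; 0% = DMSO wells and 100% = 5 µM fulvestrant positive control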). Conditions: ER-HoxA9 marrow cells, stronger effect = higher value, normalized: vehicle 0, fulvestrant 100.

Sequence of Integrin beta-1 (Homo sapiens) + Integrin alpha-4 (Homo sapiens) (P05556 whole entry, looked up): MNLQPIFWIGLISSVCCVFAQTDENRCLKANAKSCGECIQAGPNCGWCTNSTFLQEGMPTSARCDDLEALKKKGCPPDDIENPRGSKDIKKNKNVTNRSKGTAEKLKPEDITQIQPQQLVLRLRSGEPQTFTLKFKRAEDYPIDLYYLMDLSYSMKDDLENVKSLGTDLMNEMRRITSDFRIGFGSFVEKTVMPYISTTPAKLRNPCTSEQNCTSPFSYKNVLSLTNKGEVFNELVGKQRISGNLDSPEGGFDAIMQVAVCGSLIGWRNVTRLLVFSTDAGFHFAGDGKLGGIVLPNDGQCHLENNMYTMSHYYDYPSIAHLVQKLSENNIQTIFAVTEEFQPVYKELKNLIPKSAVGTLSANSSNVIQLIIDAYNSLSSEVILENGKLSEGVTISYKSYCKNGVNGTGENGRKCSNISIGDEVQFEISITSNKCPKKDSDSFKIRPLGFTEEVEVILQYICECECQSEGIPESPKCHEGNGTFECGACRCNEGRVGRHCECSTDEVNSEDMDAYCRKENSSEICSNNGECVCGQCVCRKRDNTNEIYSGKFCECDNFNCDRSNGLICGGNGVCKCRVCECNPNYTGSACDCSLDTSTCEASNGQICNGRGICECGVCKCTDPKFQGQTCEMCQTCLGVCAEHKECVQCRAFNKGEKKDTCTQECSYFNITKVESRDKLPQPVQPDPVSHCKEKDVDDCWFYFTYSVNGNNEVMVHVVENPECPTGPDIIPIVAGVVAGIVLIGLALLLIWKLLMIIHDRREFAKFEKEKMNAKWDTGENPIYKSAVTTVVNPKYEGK
Sequence of Integrin beta-1 (Homo sapiens) + Integrin alpha-4 (Homo sapiens) (P13612 whole entry, looked up): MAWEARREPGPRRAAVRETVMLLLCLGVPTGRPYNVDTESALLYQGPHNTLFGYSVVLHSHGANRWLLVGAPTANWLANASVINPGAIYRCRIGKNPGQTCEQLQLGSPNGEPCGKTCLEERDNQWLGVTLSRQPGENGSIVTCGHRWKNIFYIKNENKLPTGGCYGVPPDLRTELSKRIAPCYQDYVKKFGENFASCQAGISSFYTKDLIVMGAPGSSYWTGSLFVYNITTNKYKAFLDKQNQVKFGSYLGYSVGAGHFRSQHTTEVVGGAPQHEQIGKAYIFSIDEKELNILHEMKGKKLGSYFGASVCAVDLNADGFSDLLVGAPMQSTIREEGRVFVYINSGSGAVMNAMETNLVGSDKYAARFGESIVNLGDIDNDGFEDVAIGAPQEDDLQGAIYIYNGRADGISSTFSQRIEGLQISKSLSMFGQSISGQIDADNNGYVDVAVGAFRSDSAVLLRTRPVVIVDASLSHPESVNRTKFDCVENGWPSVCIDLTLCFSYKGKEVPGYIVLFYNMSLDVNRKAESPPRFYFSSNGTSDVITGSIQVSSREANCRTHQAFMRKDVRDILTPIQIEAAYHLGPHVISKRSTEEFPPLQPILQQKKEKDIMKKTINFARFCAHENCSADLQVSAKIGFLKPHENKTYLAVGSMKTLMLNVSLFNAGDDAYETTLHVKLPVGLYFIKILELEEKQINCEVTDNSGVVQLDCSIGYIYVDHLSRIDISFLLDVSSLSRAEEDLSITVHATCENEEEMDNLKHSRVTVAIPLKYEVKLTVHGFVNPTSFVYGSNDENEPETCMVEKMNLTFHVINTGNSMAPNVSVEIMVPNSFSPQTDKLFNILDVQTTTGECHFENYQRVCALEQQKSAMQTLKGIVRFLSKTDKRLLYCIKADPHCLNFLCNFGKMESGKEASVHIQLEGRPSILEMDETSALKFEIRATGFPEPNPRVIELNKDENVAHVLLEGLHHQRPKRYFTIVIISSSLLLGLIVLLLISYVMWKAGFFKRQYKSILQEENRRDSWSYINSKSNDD
Sequence of Beta-2 adrenergic receptor (Homo sapiens) (P07550 whole entry, looked up): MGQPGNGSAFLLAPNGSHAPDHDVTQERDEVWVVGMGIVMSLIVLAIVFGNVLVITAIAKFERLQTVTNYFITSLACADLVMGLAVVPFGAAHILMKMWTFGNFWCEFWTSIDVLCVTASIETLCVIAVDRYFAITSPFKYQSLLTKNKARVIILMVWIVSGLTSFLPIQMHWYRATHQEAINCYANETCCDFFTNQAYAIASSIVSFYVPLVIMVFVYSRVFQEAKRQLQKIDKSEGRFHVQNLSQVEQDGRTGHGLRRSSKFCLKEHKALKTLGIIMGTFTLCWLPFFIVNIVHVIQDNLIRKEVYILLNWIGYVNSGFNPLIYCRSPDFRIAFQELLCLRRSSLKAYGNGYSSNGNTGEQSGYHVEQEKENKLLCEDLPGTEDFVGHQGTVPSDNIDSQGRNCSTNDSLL
Sequence of AP-2 complex subunit beta (Homo sapiens) (P63010 whole entry, looked up, the tested form may be a part, one chain of several): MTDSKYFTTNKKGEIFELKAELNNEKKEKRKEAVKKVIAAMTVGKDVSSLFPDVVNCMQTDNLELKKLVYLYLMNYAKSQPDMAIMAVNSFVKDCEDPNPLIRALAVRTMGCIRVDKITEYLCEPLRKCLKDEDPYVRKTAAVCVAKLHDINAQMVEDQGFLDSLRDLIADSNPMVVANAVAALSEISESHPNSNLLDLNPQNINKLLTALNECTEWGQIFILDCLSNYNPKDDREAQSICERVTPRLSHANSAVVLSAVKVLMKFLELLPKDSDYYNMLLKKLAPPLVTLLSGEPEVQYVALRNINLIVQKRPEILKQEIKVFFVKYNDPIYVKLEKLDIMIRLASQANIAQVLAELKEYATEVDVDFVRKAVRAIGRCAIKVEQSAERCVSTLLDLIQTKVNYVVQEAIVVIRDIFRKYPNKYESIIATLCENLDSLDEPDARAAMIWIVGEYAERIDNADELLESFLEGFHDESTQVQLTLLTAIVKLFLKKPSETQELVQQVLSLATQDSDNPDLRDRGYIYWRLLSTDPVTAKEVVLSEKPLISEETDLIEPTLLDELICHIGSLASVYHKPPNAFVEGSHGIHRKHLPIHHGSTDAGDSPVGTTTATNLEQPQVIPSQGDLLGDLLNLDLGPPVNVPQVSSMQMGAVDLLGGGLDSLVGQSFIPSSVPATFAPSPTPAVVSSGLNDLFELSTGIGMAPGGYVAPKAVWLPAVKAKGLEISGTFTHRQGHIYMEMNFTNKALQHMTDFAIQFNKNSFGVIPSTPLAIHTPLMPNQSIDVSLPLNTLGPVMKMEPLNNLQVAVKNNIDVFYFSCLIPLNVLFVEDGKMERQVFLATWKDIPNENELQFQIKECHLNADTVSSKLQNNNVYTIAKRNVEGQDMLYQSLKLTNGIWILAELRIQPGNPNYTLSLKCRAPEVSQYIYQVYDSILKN
Sequence of Beta-adrenergic receptor kinase 1 (Homo sapiens) (P25098 whole entry, looked up): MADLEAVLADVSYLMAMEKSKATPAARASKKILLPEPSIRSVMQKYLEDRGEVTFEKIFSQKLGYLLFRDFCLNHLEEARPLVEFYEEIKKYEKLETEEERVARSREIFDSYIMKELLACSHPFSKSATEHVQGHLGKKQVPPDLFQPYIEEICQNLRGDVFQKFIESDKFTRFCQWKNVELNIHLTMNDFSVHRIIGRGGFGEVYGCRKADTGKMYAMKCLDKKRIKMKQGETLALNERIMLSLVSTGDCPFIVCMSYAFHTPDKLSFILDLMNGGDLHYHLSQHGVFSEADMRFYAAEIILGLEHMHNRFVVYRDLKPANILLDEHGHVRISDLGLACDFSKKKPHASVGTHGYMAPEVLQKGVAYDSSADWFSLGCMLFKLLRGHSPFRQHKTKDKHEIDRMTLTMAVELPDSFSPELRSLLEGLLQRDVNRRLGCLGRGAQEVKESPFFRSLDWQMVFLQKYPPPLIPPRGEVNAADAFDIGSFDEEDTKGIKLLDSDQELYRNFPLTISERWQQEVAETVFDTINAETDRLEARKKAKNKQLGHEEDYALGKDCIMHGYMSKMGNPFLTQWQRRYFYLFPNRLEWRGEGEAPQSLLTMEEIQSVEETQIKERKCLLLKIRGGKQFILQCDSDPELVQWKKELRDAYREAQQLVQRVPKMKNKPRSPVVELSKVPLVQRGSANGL
Sequence of ATP-binding cassette sub-family B member 6 (Homo sapiens) (Q9NP58 whole entry, looked up): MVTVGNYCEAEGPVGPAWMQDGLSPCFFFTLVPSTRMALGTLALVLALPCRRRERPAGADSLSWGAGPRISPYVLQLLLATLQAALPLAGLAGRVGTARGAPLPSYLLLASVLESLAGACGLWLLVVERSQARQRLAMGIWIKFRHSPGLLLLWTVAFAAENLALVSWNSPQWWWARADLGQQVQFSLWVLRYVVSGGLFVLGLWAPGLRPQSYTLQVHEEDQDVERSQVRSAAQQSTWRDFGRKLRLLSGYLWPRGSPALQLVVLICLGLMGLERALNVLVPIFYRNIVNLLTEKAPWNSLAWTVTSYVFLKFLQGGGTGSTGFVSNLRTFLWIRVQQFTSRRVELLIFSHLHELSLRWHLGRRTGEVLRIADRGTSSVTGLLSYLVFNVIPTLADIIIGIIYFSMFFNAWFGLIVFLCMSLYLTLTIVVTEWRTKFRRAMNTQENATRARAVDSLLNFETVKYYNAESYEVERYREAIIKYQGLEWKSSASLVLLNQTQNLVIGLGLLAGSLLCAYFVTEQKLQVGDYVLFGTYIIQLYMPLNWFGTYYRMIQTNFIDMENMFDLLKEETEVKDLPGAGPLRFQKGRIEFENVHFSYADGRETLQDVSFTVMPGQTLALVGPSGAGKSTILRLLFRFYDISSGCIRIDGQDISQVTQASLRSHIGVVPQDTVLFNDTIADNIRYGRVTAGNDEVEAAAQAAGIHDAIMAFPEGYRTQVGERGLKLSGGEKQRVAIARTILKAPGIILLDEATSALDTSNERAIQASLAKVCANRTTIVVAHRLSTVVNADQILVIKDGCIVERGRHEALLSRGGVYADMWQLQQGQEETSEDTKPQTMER

On to `CCn1nc(C(=O)O)c(=O)c2cc3c(cc21)OCO3`, for which the percent of DMSO control GFP in experiment [1] was 103% (inactive). Moreover, the GFP response vs DMSO in experiment [2] was 104% (inactive); in experiment [4], 90.7% (inactive). Moreover, the percent response of DMSO control in [3] is 104% (inactive). In addition, the GFP response, % of DMSO in experiment [5] was 98.3% (inactive). The same compound displayed a double positive events in [6] of 55.1%. Moreover, the vesicle binding response in experiment [6] is 726% (inactive). Further, the results for the inhibition in experiment [7], in experiment [11] and in experiment [15] were 14.1% (inactive), -8.41% (inactive) and -8% (inactive), respectively. For the same compound, the superoxide response (% of plate) in experiment [8] was 92.7% (inactive). In addition, the aptamer binding inhibition in [9] was 2% (inactive). Also, the response is -7.41% (inactive) in experiment [10] and 61.9% (active) in experiment [12]. Moreover, the binding (% of control) in experiment [13] is 98.4% (inactive). For the same compound, the efflux inhibition (fraction of control) in experiment [14] was -0.1 (inactive). Besides, the differentiation response in experiment [16] was 13.9% (inactive).
Consider `CC1(CC(=O)Nc2ccccc2)NC(=S)N(c2ccccc2)N1` (stereo not drawn), for which the percent of DMSO control GFP in experiment [1] is 106% (inactive). The GFP response vs DMSO is 111% (inactive) in experiment [2] and 134% (inactive) in experiment [4]. Further, the percent response of DMSO control in [3] was 90.1% (inactive). Moreover, the GFP response, % of DMSO in [5] is 104% (inactive). Further, in [6], the double positive events is 49.5%. Also, the vesicle binding response in experiment [6] was 9640% (inactive). For the same compound, the values for the inhibition in [7], in experiment [11] and in [15] were -0.43% (inactive), -4.29% (inactive) and 6% (inactive), respectively. Besides, the superoxide response (% of plate) in [8] is 109% (inactive). In experiment [9], the aptamer binding inhibition was 5% (inactive). Besides, the values for the response in [10] and in experiment [12] were -7.2% (inactive) and -0.03% (inactive), respectively. Besides, in [13], the binding (% of control) is 99.1% (inactive). Also, the efflux inhibition (fraction of control) in experiment [14] was -0.13 (inactive). Moreover, the differentiation response in [16] is -18.4% (inactive).
For the compound `CC(C)=CC/C=C1\CCC(C(=O)O)C(C(=O)O)C1` (stereo not drawn), the percent of DMSO control GFP in experiment [1] is 89.5% (inactive). For the same compound, the GFP response vs DMSO in experiment [2] is 123% (inactive); in experiment [4] it was 81.4% (inactive). For the same compound, the percent response of DMSO control in [3] was 95.2% (inactive). For the same compound, the GFP response, % of DMSO in experiment [5] was 87.5% (inactive). In experiment [6], the double positive events came to 63.2%. Also, in experiment [6], the vesicle binding response is 160% (inactive). The inhibition is -14.9% (inactive) in experiment [7], -6.38% (inactive) in experiment [11] and 14% (inactive) in [15]. Further, the superoxide response (% of plate) in experiment [8] was 91.6% (inactive). The aptamer binding inhibition in experiment [9] was 6% (inactive). Also, the figures for the response in experiment [10] and in experiment [12] were -0.75% (inactive) and 1.64% (inactive), respectively. Also, the binding (% of control) in [13] is 103% (inactive). In addition, the efflux inhibition (fraction of control) in [14] was -0.35 (inactive). In addition, in [16], the differentiation response is -2.46% (inactive).
Regarding `COc1ccc(/C=C\c2cc(OC)c(OC)cc2CC[N+](C)(C)C)cc1OC`, the percent of DMSO control GFP in [1] is 96.3% (inactive). The GFP response vs DMSO in experiment [2] was 102% (inactive); in experiment [4] it was 122% (inactive). In experiment [3], the percent response of DMSO control is 101% (inactive). Moreover, the GFP response, % of DMSO in experiment [5] is 103% (inactive). In experiment [6], this compound had a double positive events of 57.8%. Also, the vesicle binding response in [6] is 216% (inactive). In addition, the inhibition is -4.52% (inactive) in experiment [7], -9.15% (inactive) in experiment [11] and 2% (inactive) in experiment [15]. Also, the superoxide response (% of plate) in experiment [8] was 108% (inactive). In experiment [9], the aptamer binding inhibition is -3% (inactive). The values for the response in experiment [10] and in experiment [12] were -7.25% (inactive) and 0.95% (inactive), respectively. In [13], the binding (% of control) is 103% (inactive). In experiment [14], the efflux inhibition (fraction of control) was 0.26 (inactive). Further, the differentiation response in experiment [16] is -0.8% (inactive).
